A selection: hits, their analogues and other compounds. The true share with any hit is near 1.3%.
VACV mCherry inh: qHTS for Stage-Specific Inhibitors of Vaccinia Orthopoxvirus: mCherry Reporter Primary qHTS; Vaccinia virus mCherry reporter infection, fluorescence; 310,000 compounds, 0.63% hits; AID 720579, 2013; Potency, µM (titrated, usually from 36.5 µM), without a hit: at the highest dose activity change, negative = inhibition, most hits filed as inhibitors; calls by dose curve; tested in A549 cells; also: % is scaled to controls: 0 for no effect and ±100 for the full control effect; nearly all actives have a fitted effect of over 35% in size
SARS PLpro yeast: qHTS of Yeast-based Assay for SARS-CoV PLP | S. cerevisiae expressing SARS-CoV PLpro, growth rescue | Potency, µM (doses to about 32.9 µM), inactives show top-dose activity, positive = growth rescue, actives largely listed as activators | 330,000 compounds, 0.19% hits; calls by dose curve; also: 0% is about no effect; nearly all actives have a fitted effect of over 55% in size
AmpC detergent: qHTS Inhibitors of AmpC Beta-Lactamase (assay with detergent) | Potency, µM (series often up to 114 µM), inactives show at the highest dose activity change, negative = inhibition, usual class: inhibitors | AmpC hydrolysis of nitrocefin, absorbance 480 nm, 0.01% Triton | 370,000 compounds, 0.041% hits | AID 485294, 2010;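 also: 0% = no-compound wells and -100% = no-enzyme wells; nearly all actives have a fitted effect of over 25% in size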
Target sequence (P00811 whole entry, looked up): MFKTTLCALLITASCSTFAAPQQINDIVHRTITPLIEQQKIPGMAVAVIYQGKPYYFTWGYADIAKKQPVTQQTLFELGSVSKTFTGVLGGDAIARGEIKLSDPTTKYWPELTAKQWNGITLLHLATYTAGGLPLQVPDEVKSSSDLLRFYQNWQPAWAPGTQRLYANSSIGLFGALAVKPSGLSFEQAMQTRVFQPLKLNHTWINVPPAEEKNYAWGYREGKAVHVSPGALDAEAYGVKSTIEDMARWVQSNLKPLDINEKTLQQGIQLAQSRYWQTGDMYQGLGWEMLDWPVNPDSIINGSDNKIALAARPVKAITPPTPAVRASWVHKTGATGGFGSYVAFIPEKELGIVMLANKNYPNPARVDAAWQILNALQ
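20 mM phosphate pH 7.0 + 0.01% (detergent screen) or 0.0001% Triton X-100; 5.3 nM AmpC reagent; cpd preinc 15 min RT; nitrocefin (800 uM stock) to start; A480 q20 s × 4 min; Activity was normalised to no-enzyme and no-compound control wells.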
Vaccinia Venus: qHTS for Stage-Specific Inhibitors of Vaccinia Orthopoxvirus: Venus Reporter Primary qHTS | Potency, µM (titrated, usually from 36.5 µM), inactives show at the highest dose activity change, negative = inhibition, usual class: inhibitors | AID 720580, 2013 | Vaccinia virus Venus reporter expression, fluorescence | 330,000 compounds, 0.46% hits; calls by dose curve; tested in A549 cells; also: % is scaled to controls: 0 for no effect and ±100 for the full control effect; nearly all actives have a fitted effect of over 30% in size
AmpC inh no detg: qHTS Inhibitors of AmpC Beta-Lactamase (assay without detergent) | P00811 | AmpC nitrocefin hydrolysis, absorbance 480 nm, 0.0001% Triton | Potency, µM (titrated, usually from 57.1 µM), for the others: at the top dose activity change, negative = inhibition, usual class: inhibitors | 330,000 compounds, 0.52% hits | AID 485341, 2010;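 also: plate controls were no compound for no effect and no enzyme for full effect; nearly all actives have a fitted effect of over 20% in size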
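AmpC (5.3 nM in the dispensed reagent) in 20 mM phosphate pH 7.0 with 0.01% (detergent screen) or 0.0001% Triton X-100 was preincubated with compounds for 15 min at room temperature. Nitrocefin was then added from an 800 uM solution, and hydrolysis was followed at 480 nm.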
AMA1-RON2 inh: qHTS for Inhibitors of AMA1-RON; Towards Development of Antimalarial Drug Lead: Primary Screen | AlphaScreen AMA1-biotinylated RON2 peptide binding | Potency, µM (titrated, usually from 58.2 µM), for the others: top-dose activity change, negative = inhibition, actives largely listed as inhibitors | 360,000 compounds, 0.2% hits;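 also: 0% = vehicle wells and -100% = peptide control; nearly all actives have a fitted effect of over 45% in size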
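AMA1 (3D7) with his tag at 25 nM final met compounds first, then biotinylated RON2 peptide at 25 nM; detection used donor plus acceptor beads, 10 µg/mL apiece, read by AlphaScreen after 30 min at room temperature.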
Starred values were filed as active, the others as inactive; i = inactive; ? = inconclusive; · = not tested or not shown; [ ] = another dose, or the depositor's remark. Unless noted, calls follow the shape of the dose curve; as a rule, active = well fitted curve in the direction sought with a large enough effect; inconclusive = small, poorly fitted or top-dose-only effect, or another doubt; inactive = no such curve, though single readings can be large; an effect the other way counts as inactive or inconclusive. Potency is read from the fitted curve at half-maximal effect.

SMILES	VACV mCherry inh	SARS PLpro yeast	AmpC detergent	Vaccinia Venus	AmpC inh no detg	AMA1-RON2 inh
COC1=C(Nc2ccc(O)cc2)C(=O)c2ccccc2C1=O	14µM*	-7%	-10%	16µM*	-17%	?
CC1CCN(c2nc3c(c(=O)[nH]c(=O)n3C)n2Cc2ccccc2)CC1	13%	-3%	-4%	-13%	-17%	-5%
CCn1c(=O)c2cc(C(=O)N3CCN(C)CC3)sc2c2ccccc21	41%	-6%	-5%	-6%	0.63µM*	-4%
O=C(NC1(Cc2ccccc2)CCN(Cc2ccc(-c3ccccc3)cc2)C1=O)c1ccccc1 (stereo not given)	11µM*	6%	4%	?	-20%	-7%
CCn1c2ccccc2c2cc(NC(=O)COC(=O)c3ccc(O)cc3)ccc21	11µM*	-5%	-4%	?	?	2%
CCOc1ccccc1Nc1nnc(SCC(=O)Nc2ccc3[nH]c(=O)[nH]c3c2)s1	i	2%	-3%	30%	18µM*	0%
CCC(CC)NC(=O)Nc1cccc(C)c1C	·	0%	-1%	·	-9%[2.29 µM]	-9%
CCC1CN(Cc2cccn2-c2ccccn2)Cc2cc(OC)ccc2O1 (stereo not given)	-9%	·	·	5%	·	·
Cc1oc(-c2cccc(NC(=O)c3ccccn3)c2)nc1CNC(=O)C#Cc1ccccc1	-3%	·	·	-16%	·	·
Nc1ccccc1-c1ccccc1N	-3%	0%	-5%	-9%	-18%	17%
NS(=O)(=O)c1ccc(NC(=O)c2ccc(-c3ccccc3)cc2)cc1	-3%	-1%	-7%	-12%	-55%	0%
O=S(=O)(O)c1ccc(O)c2cc(Nc3ccccc3)ccc12	-9%	·	·	9%	·	3.2µM*
O=C(NNC(=S)Nc1ccc(Cl)cc1)c1ccccc1OC(F)F	13µM*	6%	?	?	-45%	17%
Cc1ccnc(NC(c2ccccc2F)c2ccc3cccnc3c2O)c1 (stereo not given)	16µM*	·	21%	?	·	·
CC1=C(C(=O)NC2CCCCC2C)C2(CCC(C)CC2)OC1=O (stereo not given)	i	7%	?	-8%	0%	-5%
COc1ccc2c(c1)CCc1cnc(-n3ncc(C(=O)NCCCc4ccncc4)c3C)nc1-2	?	·	·	-23%	·	·
COCCNC(=S)N/N=C/c1ccc(-c2ccc([N+](=O)[O-])cc2)o1	·	-1%	4%	·	-29%	69%
COc1ccc2cc1Oc1ccc(cc1)CC1c3c(cc(OC)c4c3Oc3cc5c(cc3O4)CCNC5C2)CCN1C (stereo not given)	?	0%	-3%	?	121%	14µM*
COc1ccc(N2CC(C(=O)OCC(=O)c3ccccc3)CC2=O)cc1 (stereo not given)	-9%	-2%	?	-2%	14%	13%
COc1cccc(CNC(=O)c2c(OC)cc(=O)n3c2CCN(C(=O)c2cc(F)cc(F)c2)CC3)c1	-10%	·	·	0%	·	·
Cc1cc(C)cc(NC(=O)CSc2nc3c(c(=O)n2C)SC(C)C3)c1 (stereo not given)	-7%	-8%	?	-20%	-28%	33%
CC(CNCCCn1ccc(NC(=O)OCc2ccccc2)nc1=O)c1ccccc1 (stereo not given)	i	·	·	-23%	·	-2%
COc1cccc(CN2CCC(n3cc(C(=O)N4CCCCC4)nn3)CC2)c1OC	-3%	·	·	-15%	·	·
COc1ccccc1N(C(=O)CCl)c1cn(C(C)=O)c2ccccc12	·	-1%	-1%	·	42%	4%
Cc1cc(Nc2cnc3ccccc3n2)n(-c2ccccc2)n1	?	-1%	-14%	-21%	-14%	-8%
SMILES	VACV mCherry inh	SARS PLpro yeast	AmpC detergent	Vaccinia Venus	AmpC inh no detg	AMA1-RON2 inh
C=C(C)COc1ccc(-c2[nH]ncc2Oc2ccc(OC)cc2)c(O)c1	14µM*	-19%	12%	?	-59%	87%
Cc1cnc(-n2ncc(C(=O)NCCc3ccccn3)c2C)nc1-c1ccc(F)cc1	-23%	·	·	-8%	·	·
Cn1nnnc1SCC(=O)N1c2ccccc2Sc2ccc(Cl)cc21	4%	-2%	1%	3%	1.3µM*	-12%
CCOc1cc(CNc2cccc3ccccc23)cc(Br)c1OCC(=O)NC(C)(C)C	-24%	14%	?	-11%	-10%	-9%
CNc1ccc(S(=O)(=O)NCC(=O)OCC(=O)Nc2cccc(Cl)c2Cl)cc1[N+](=O)[O-]	i	-8%	-4%	-11%	25µM*	23%
CCCN1C(=O)SC(CC(=O)Nc2ccc(Br)cc2)C1=O (stereo not given)	-24%	-19%	?	-25%	-21%	-9%
CSc1nnc(CNS(=O)(=O)c2ccc(F)cc2F)n1-c1ccccc1C	i	·	·	0%	·	·
COc1ccc(Br)cc1/C(C)=N/NC1=NCCN1	-20%	-7%	2%	0%	-33%	6%
Cn1c2c(c(=O)[nH]c1=O)C(c1ccc(O)cc1)C1=C(N2)c2ccccc2C1=O (stereo not given)	-13%	1%	0%	-4%	18µM*	6%
O=C(Cc1ccc(Cl)cc1)Nc1ccccc1Sc1ccccc1	i	-16%	-1%	-10%	-35%	25%
c1ccc(-c2nnc(SCc3nnc(-c4cccs4)o3)o2)cc1	·	-13%	-8%	7.1µM*	-23%	-5%
O=C(Nc1ccc(S(=O)(=O)Nc2nccs2)cc1)c1ccc(F)c(S(=O)(=O)N2CCOCC2)c1	·	0%	?	·	7.9µM*	-2%
CCc1nc(N2CCN(C(=O)c3ccco3)CC2)c2c3c(sc2n1)CCCC3	-26%	-13%	0%	-25%	50%	-15%
CN(C(=O)c1cccc(NC(=O)Cc2ccc(NC(=O)C3CCCN(C(=O)CCc4ccccc4)C3)cc2)c1)C1CCCCC1 (stereo not given)	13µM*	·	·	?	·	-5%
CCS(=O)(=O)NCc1c(C)ncc2c1CCN(C(=O)c1csc(-c3cccs3)n1)C2	-5%	·	·	0%	·	·
COc1ccc2cc(-c3cc(C(=O)O)c4ccccc4n3)ccc2c1	10µM*	-1%	8%	4%	-2%	11%
O=C(NC1c2ccccc2-c2ccccc21)N1CCOCC1	11µM*	-11%	1%	10µM*	-11%	3%
Cc1cc(C)nc(-n2ncc3c2CC(c2cccc(Cl)c2)CC3=O)n1 (stereo not given)	10µM*	-5%	4%	?	135%	20%
